# Data as given in PMC11006913.
# Residue numbers refer to the chain shown, from its start.
# Columns and labels:
# Test in all cases: PBM; 200 nM protein, PBS
# Conditions in all cases: dsDNA, one strand shown
# CRX [1] = target: CRX (Homo sapiens, UniProt O43186 26-111)
# CRX [2] = target: CRX (Homo sapiens, UniProt O43186 26-111, E42D)
# ALX1 [3] = target: ALX1 (Homo sapiens, UniProt Q15699 118-204, L144V)
# ALX1 [4] = target: ALX1 (Homo sapiens, UniProt Q15699 118-204, L144R)
# CRX [5] = target: CRX (Homo sapiens, UniProt O43186 26-111, R41L)
# Chain of CRX (Homo sapiens, UniProt O43186 26-111, R41L) (O43186 26-111 R41L): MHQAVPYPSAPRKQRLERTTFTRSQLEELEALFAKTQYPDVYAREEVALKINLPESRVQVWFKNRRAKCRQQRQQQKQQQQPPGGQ
# ALX1 [6] = target: ALX1 (Homo sapiens, UniProt Q15699 118-204)
# Chain of ALX1 (Homo sapiens, UniProt Q15699 118-204) (Q15699 118-204): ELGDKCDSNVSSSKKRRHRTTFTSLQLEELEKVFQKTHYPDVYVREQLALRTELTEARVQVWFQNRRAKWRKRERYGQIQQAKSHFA
# PITX2 = PITX2 (Homo sapiens, UniProt Q99697 72-157)
# MSX2 [7] = target: MSX2 (Homo sapiens, UniProt P35548 130-214)
# Chain of MSX2 (Homo sapiens, UniProt P35548 130-214) (P35548 130-214): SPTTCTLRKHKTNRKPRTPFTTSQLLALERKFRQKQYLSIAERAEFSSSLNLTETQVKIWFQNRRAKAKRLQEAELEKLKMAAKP
# MSX2 [8] = target: MSX2 (Homo sapiens, UniProt P35548 130-214, F161Y)
# Chain of MSX2 (Homo sapiens, UniProt P35548 130-214, F161Y) (P35548 130-214 F161Y): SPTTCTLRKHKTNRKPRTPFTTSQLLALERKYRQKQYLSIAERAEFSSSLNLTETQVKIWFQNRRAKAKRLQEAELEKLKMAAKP
# ALX3 [9] = target: ALX3 (Homo sapiens, UniProt O95076 139-225, N203Q)
# Chain of ALX3 (Homo sapiens, UniProt O95076 139-225, N203Q) (O95076 139-225 N203Q): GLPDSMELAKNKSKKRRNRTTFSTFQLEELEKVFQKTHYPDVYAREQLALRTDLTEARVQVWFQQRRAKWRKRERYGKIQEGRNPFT
# ALX3 [10] = target: ALX3 (Homo sapiens, UniProt O95076 139-225)
# Chain of ALX3 (Homo sapiens, UniProt O95076 139-225) (O95076 139-225): as the sequence (O95076 139-225 N203Q) above, with Q65N counted along it
# ALX3 [11] = target: ALX3 (Homo sapiens, UniProt O95076 139-225, L168Q)
# Chain of ALX3 (Homo sapiens, UniProt O95076 139-225, L168Q) (O95076 139-225 L168Q): as the sequence (O95076 139-225 N203Q) above, with L30Q, Q65N counted along it
# ALX3 [12] = target: ALX3 (Homo sapiens, UniProt O95076 139-225, L168V)
# Chain of ALX3 (Homo sapiens, UniProt O95076 139-225, L168V) (O95076 139-225 L168V): as the sequence (O95076 139-225 N203Q) above, with L30V, Q65N counted along it
# ALX3 [13] = target: ALX3 (Homo sapiens, UniProt O95076 139-225, N203S)
# Chain of ALX3 (Homo sapiens, UniProt O95076 139-225, N203S) (O95076 139-225 N203S): as the sequence (O95076 139-225 N203Q) above, with Q65S counted along it
# NKX2-6 [14] = target: T1, NKX2-6 (Homo sapiens, UniProt A6NCS4 118-204)
# T1 sequence: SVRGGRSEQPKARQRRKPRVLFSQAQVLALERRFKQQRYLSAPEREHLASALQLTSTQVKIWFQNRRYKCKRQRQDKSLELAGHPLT
# VAX1 [15] = target: VAX1 (Homo sapiens, UniProt Q5SQQ9 86-172)
# Chain of VAX1 (Homo sapiens, UniProt Q5SQQ9 86-172) (Q5SQQ9 86-172): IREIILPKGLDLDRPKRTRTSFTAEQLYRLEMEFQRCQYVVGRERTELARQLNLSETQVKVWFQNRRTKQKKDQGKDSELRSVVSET
# NKX2-6 [16] = target: T2, NKX2-6 (Homo sapiens, UniProt A6NCS4 118-204, F151L)
# T2 sequence: T1 sequence with F34L
# VAX1 [17] = target: VAX1 (Homo sapiens, UniProt Q5SQQ9 86-172, T142I)
# Chain of VAX1 (Homo sapiens, UniProt Q5SQQ9 86-172, T142I) (Q5SQQ9 86-172 T142I): as the sequence (Q5SQQ9 86-172) above, with T57I counted along it
# VAX1 [18] = target: VAX1 (Homo sapiens, UniProt Q5SQQ9 86-172, K157R)
# Chain of VAX1 (Homo sapiens, UniProt Q5SQQ9 86-172, K157R) (Q5SQQ9 86-172 K157R): as the sequence (Q5SQQ9 86-172) above, with K72R counted along it
# PROP1 [19] = target: PROP1 (Homo sapiens, UniProt O75360 56-141)
# Chain of PROP1 (Homo sapiens, UniProt O75360 56-141) (O75360 56-141): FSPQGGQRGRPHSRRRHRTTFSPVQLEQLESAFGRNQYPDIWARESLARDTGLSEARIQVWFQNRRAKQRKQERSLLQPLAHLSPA
# PROP1 [20] = target: PROP1 (Homo sapiens, UniProt O75360 56-141, R99H)
# Chain of PROP1 (Homo sapiens, UniProt O75360 56-141, R99H) (O75360 56-141 R99H): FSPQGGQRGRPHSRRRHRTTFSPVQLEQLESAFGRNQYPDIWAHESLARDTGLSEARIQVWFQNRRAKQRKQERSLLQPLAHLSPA
# PROP1 [21] = target: PROP1 (Homo sapiens, UniProt O75360 56-141, F88S)
# Chain of PROP1 (Homo sapiens, UniProt O75360 56-141, F88S) (O75360 56-141 F88S): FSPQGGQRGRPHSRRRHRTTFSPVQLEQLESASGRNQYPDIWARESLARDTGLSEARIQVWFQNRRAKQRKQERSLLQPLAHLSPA
# HOXD13 [22] = target: HOXD13 (Homo sapiens, UniProt P35453 263-343, T313R)
# Chain of HOXD13 (Homo sapiens, UniProt P35453 263-343, T313R) (P35453 263-343 T313R): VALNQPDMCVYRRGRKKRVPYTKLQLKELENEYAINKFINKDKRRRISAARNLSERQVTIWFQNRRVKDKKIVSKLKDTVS
# HOXD13 [23] = target: HOXD13 (Homo sapiens, UniProt P35453 263-343)
# Chain of HOXD13 (Homo sapiens, UniProt P35453 263-343) (P35453 263-343): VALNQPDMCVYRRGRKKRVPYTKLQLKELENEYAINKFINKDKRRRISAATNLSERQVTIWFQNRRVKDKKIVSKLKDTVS
# HOXD13 [24] = target: HOXD13 (Homo sapiens, UniProt P35453 263-343, T313A)
# Chain of HOXD13 (Homo sapiens, UniProt P35453 263-343, T313A) (P35453 263-343 T313A): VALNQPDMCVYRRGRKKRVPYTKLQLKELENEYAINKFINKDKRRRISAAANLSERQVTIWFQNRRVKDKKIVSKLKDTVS
# Chain of ALX1 (Homo sapiens, UniProt Q15699 118-204, L144R) (Q15699 118-204 L144R): as the sequence (Q15699 118-204) above, with L27R counted along it
# Chain of CRX (Homo sapiens, UniProt O43186 26-111) (O43186 26-111): as the sequence (O43186 26-111 R41L) above, with L16R counted along it
# Chain of CRX (Homo sapiens, UniProt O43186 26-111, E42D) (O43186 26-111 E42D): as the sequence (O43186 26-111 R41L) above, with L16R, E17D counted along it
# Chain of ALX1 (Homo sapiens, UniProt Q15699 118-204, L144V) (Q15699 118-204 L144V): as the sequence (Q15699 118-204) above, with L27V counted along it
sequence,measurement,setting,value
CGGACACG,binding signal,CRX [1],"8.06 upbm affinity estimate (log intensity, higher = more binding, comparable within an allelic series)"
same,binding signal,CRX [2],"8.04 upbm affinity estimate (log intensity, higher = more binding, comparable within an allelic series)"
same,binding signal,ALX1 [3],"6.53 upbm affinity estimate (log intensity, higher = more binding, comparable within an allelic series)"
same,binding signal,ALX1 [4],"6.6 upbm affinity estimate (log intensity, higher = more binding, comparable within an allelic series)"
same,binding signal,CRX [5],"8.13 upbm affinity estimate (log intensity, higher = more binding, comparable within an allelic series)"
same,binding signal,ALX1 [6],"6.41 upbm affinity estimate (log intensity, higher = more binding, comparable within an allelic series)"
GGGGATTA,binding signal,CRX [1],"13.7 upbm affinity estimate (log intensity, higher = more binding, comparable within an allelic series)"
same,binding signal,CRX [2],"13.8 upbm affinity estimate (log intensity, higher = more binding, comparable within an allelic series)"
same,binding signal,PITX2,"13.5 upbm affinity estimate (log intensity, higher = more binding, comparable within an allelic series)"
same,binding signal,CRX [5],"13.8 upbm affinity estimate (log intensity, higher = more binding, comparable within an allelic series)"
GCAAGGAC,binding signal,CRX [1],"8.57 upbm affinity estimate (log intensity, higher = more binding, comparable within an allelic series)"
same,binding signal,CRX [2],"8.32 upbm affinity estimate (log intensity, higher = more binding, comparable within an allelic series)"
same,binding signal,ALX1 [3],"6.53 upbm affinity estimate (log intensity, higher = more binding, comparable within an allelic series)"
same,binding signal,ALX1 [4],"6.6 upbm affinity estimate (log intensity, higher = more binding, comparable within an allelic series)"
same,binding signal,CRX [5],"8.3 upbm affinity estimate (log intensity, higher = more binding, comparable within an allelic series)"
same,binding signal,ALX1 [6],"6.36 upbm affinity estimate (log intensity, higher = more binding, comparable within an allelic series)"
ATAATCCC,binding signal,CRX [1],"13.5 upbm affinity estimate (log intensity, higher = more binding, comparable within an allelic series)"
same,binding signal,CRX [2],"13.7 upbm affinity estimate (log intensity, higher = more binding, comparable within an allelic series)"
same,binding signal,PITX2,"13.2 upbm affinity estimate (log intensity, higher = more binding, comparable within an allelic series)"
same,binding signal,CRX [5],"13.7 upbm affinity estimate (log intensity, higher = more binding, comparable within an allelic series)"
AATAATCC,binding signal,CRX [1],"13.4 upbm affinity estimate (log intensity, higher = more binding, comparable within an allelic series)"
same,binding signal,CRX [2],"13.4 upbm affinity estimate (log intensity, higher = more binding, comparable within an allelic series)"
same,binding signal,PITX2,"13 upbm affinity estimate (log intensity, higher = more binding, comparable within an allelic series)"
same,binding signal,MSX2 [7],"11.5 upbm affinity estimate (log intensity, higher = more binding, comparable within an allelic series)"
same,binding signal,MSX2 [8],"11.3 upbm affinity estimate (log intensity, higher = more binding, comparable within an allelic series)"
same,binding signal,CRX [5],"13.4 upbm affinity estimate (log intensity, higher = more binding, comparable within an allelic series)"
AAATCTGC,binding signal,CRX [1],"10.8 upbm affinity estimate (log intensity, higher = more binding, comparable within an allelic series)"
same,binding signal,CRX [2],"10.6 upbm affinity estimate (log intensity, higher = more binding, comparable within an allelic series)"
same,binding signal,ALX1 [3],"8.09 upbm affinity estimate (log intensity, higher = more binding, comparable within an allelic series)"
same,binding signal,ALX1 [4],"8 upbm affinity estimate (log intensity, higher = more binding, comparable within an allelic series)"
same,binding signal,CRX [5],"10.6 upbm affinity estimate (log intensity, higher = more binding, comparable within an allelic series)"
same,binding signal,ALX1 [6],"8.23 upbm affinity estimate (log intensity, higher = more binding, comparable within an allelic series)"
CTCCGCGC,binding signal,CRX [1],"8.47 upbm affinity estimate (log intensity, higher = more binding, comparable within an allelic series)"
same,binding signal,CRX [2],"8.47 upbm affinity estimate (log intensity, higher = more binding, comparable within an allelic series)"
same,binding signal,ALX3 [9],"7.75 upbm affinity estimate (log intensity, higher = more binding, comparable within an allelic series)"
same,binding signal,ALX3 [10],"7.82 upbm affinity estimate (log intensity, higher = more binding, comparable within an allelic series)"
same,binding signal,ALX3 [11],"7.71 upbm affinity estimate (log intensity, higher = more binding, comparable within an allelic series)"
same,binding signal,ALX3 [12],"7.69 upbm affinity estimate (log intensity, higher = more binding, comparable within an allelic series)"
same,binding signal,CRX [5],"8.43 upbm affinity estimate (log intensity, higher = more binding, comparable within an allelic series)"
same,binding signal,ALX3 [13],"7.76 upbm affinity estimate (log intensity, higher = more binding, comparable within an allelic series)"
CCCAGTCC,binding signal,CRX [1],"8.2 upbm affinity estimate (log intensity, higher = more binding, comparable within an allelic series)"
same,binding signal,CRX [2],"8.28 upbm affinity estimate (log intensity, higher = more binding, comparable within an allelic series)"
same,binding signal,NKX2-6 [14],"9.59 upbm affinity estimate (log intensity, higher = more binding, comparable within an allelic series)"
same,binding signal,VAX1 [15],"7.25 upbm affinity estimate (log intensity, higher = more binding, comparable within an allelic series)"
same,binding signal,NKX2-6 [16],"9.36 upbm affinity estimate (log intensity, higher = more binding, comparable within an allelic series)"
same,binding signal,VAX1 [17],"7.27 upbm affinity estimate (log intensity, higher = more binding, comparable within an allelic series)"
same,binding signal,CRX [5],"8.25 upbm affinity estimate (log intensity, higher = more binding, comparable within an allelic series)"
same,binding signal,VAX1 [18],"7.03 upbm affinity estimate (log intensity, higher = more binding, comparable within an allelic series)"
CATAATCC,binding signal,CRX [1],"13.4 upbm affinity estimate (log intensity, higher = more binding, comparable within an allelic series)"
same,binding signal,CRX [2],"13.4 upbm affinity estimate (log intensity, higher = more binding, comparable within an allelic series)"
same,binding signal,PITX2,"13.1 upbm affinity estimate (log intensity, higher = more binding, comparable within an allelic series)"
same,binding signal,PROP1 [19],"8.29 upbm affinity estimate (log intensity, higher = more binding, comparable within an allelic series)"
same,binding signal,PROP1 [20],"7.92 upbm affinity estimate (log intensity, higher = more binding, comparable within an allelic series)"
same,binding signal,PROP1 [21],"7.15 upbm affinity estimate (log intensity, higher = more binding, comparable within an allelic series)"
same,binding signal,CRX [5],"13.4 upbm affinity estimate (log intensity, higher = more binding, comparable within an allelic series)"
AGTTAATC,binding signal,CRX [1],"12.7 upbm affinity estimate (log intensity, higher = more binding, comparable within an allelic series)"
same,binding signal,CRX [2],"12.7 upbm affinity estimate (log intensity, higher = more binding, comparable within an allelic series)"
same,binding signal,PITX2,"12.3 upbm affinity estimate (log intensity, higher = more binding, comparable within an allelic series)"
same,binding signal,CRX [5],"12.4 upbm affinity estimate (log intensity, higher = more binding, comparable within an allelic series)"
GAGGATTA,binding signal,CRX [1],"13.5 upbm affinity estimate (log intensity, higher = more binding, comparable within an allelic series)"
same,binding signal,CRX [2],"13.6 upbm affinity estimate (log intensity, higher = more binding, comparable within an allelic series)"
same,binding signal,PITX2,"13.1 upbm affinity estimate (log intensity, higher = more binding, comparable within an allelic series)"
same,binding signal,CRX [5],"13.4 upbm affinity estimate (log intensity, higher = more binding, comparable within an allelic series)"
CACGCTCC,binding signal,CRX [1],"8.3 upbm affinity estimate (log intensity, higher = more binding, comparable within an allelic series)"
same,binding signal,CRX [2],"8.47 upbm affinity estimate (log intensity, higher = more binding, comparable within an allelic series)"
same,binding signal,HOXD13 [22],"9.56 upbm affinity estimate (log intensity, higher = more binding, comparable within an allelic series)"
same,binding signal,HOXD13 [23],"9.55 upbm affinity estimate (log intensity, higher = more binding, comparable within an allelic series)"
same,binding signal,HOXD13 [24],"9.79 upbm affinity estimate (log intensity, higher = more binding, comparable within an allelic series)"
same,binding signal,CRX [5],"8.41 upbm affinity estimate (log intensity, higher = more binding, comparable within an allelic series)"
GCGCACGC,binding signal,CRX [1],"8.22 upbm affinity estimate (log intensity, higher = more binding, comparable within an allelic series)"
same,binding signal,CRX [2],"8.37 upbm affinity estimate (log intensity, higher = more binding, comparable within an allelic series)"
same,binding signal,PITX2,"7.91 upbm affinity estimate (log intensity, higher = more binding, comparable within an allelic series)"
same,binding signal,CRX [5],"8.29 upbm affinity estimate (log intensity, higher = more binding, comparable within an allelic series)"
ATAATCTC,binding signal,CRX [1],"13.1 upbm affinity estimate (log intensity, higher = more binding, comparable within an allelic series)"
same,binding signal,CRX [2],"13.1 upbm affinity estimate (log intensity, higher = more binding, comparable within an allelic series)"
same,binding signal,PITX2,"12.7 upbm affinity estimate (log intensity, higher = more binding, comparable within an allelic series)"
same,binding signal,CRX [5],"13.1 upbm affinity estimate (log intensity, higher = more binding, comparable within an allelic series)"
CAGGATTA,binding signal,CRX [1],"13.1 upbm affinity estimate (log intensity, higher = more binding, comparable within an allelic series)"
same,binding signal,CRX [2],"13.2 upbm affinity estimate (log intensity, higher = more binding, comparable within an allelic series)"
same,binding signal,PITX2,"12.9 upbm affinity estimate (log intensity, higher = more binding, comparable within an allelic series)"
same,binding signal,CRX [5],"13 upbm affinity estimate (log intensity, higher = more binding, comparable within an allelic series)"
AGGATTAA,binding signal,CRX [1],"13.6 upbm affinity estimate (log intensity, higher = more binding, comparable within an allelic series)"
same,binding signal,CRX [2],"13.7 upbm affinity estimate (log intensity, higher = more binding, comparable within an allelic series)"
same,binding signal,PITX2,"13.3 upbm affinity estimate (log intensity, higher = more binding, comparable within an allelic series)"
same,binding signal,CRX [5],"13.5 upbm affinity estimate (log intensity, higher = more binding, comparable within an allelic series)"
CGGGATTA,binding signal,CRX [1],"13.4 upbm affinity estimate (log intensity, higher = more binding, comparable within an allelic series)"
same,binding signal,CRX [2],"13.4 upbm affinity estimate (log intensity, higher = more binding, comparable within an allelic series)"
same,binding signal,PITX2,"13.3 upbm affinity estimate (log intensity, higher = more binding, comparable within an allelic series)"
same,binding signal,CRX [5],"13.3 upbm affinity estimate (log intensity, higher = more binding, comparable within an allelic series)"
ACGCCAGC,binding signal,CRX [1],"8.41 upbm affinity estimate (log intensity, higher = more binding, comparable within an allelic series)"
same,binding signal,CRX [2],"8.28 upbm affinity estimate (log intensity, higher = more binding, comparable within an allelic series)"
same,binding signal,NKX2-6 [14],"9.57 upbm affinity estimate (log intensity, higher = more binding, comparable within an allelic series)"
same,binding signal,NKX2-6 [16],"9.3 upbm affinity estimate (log intensity, higher = more binding, comparable within an allelic series)"
same,binding signal,CRX [5],"8.46 upbm affinity estimate (log intensity, higher = more binding, comparable within an allelic series)"
GATAATCC,binding signal,CRX [1],"13.6 upbm affinity estimate (log intensity, higher = more binding, comparable within an allelic series)"
same,binding signal,CRX [2],"13.8 upbm affinity estimate (log intensity, higher = more binding, comparable within an allelic series)"
same,binding signal,PITX2,"13.4 upbm affinity estimate (log intensity, higher = more binding, comparable within an allelic series)"
same,binding signal,CRX [5],"13.9 upbm affinity estimate (log intensity, higher = more binding, comparable within an allelic series)"
CTAATCTC,binding signal,CRX [1],"13 upbm affinity estimate (log intensity, higher = more binding, comparable within an allelic series)"
same,binding signal,CRX [2],"13 upbm affinity estimate (log intensity, higher = more binding, comparable within an allelic series)"
same,binding signal,PITX2,"12.6 upbm affinity estimate (log intensity, higher = more binding, comparable within an allelic series)"
same,binding signal,PROP1 [19],"8.84 upbm affinity estimate (log intensity, higher = more binding, comparable within an allelic series)"
same,binding signal,PROP1 [21],"7.25 upbm affinity estimate (log intensity, higher = more binding, comparable within an allelic series)"
same,binding signal,CRX [5],"12.7 upbm affinity estimate (log intensity, higher = more binding, comparable within an allelic series)"
